# High-throughput results from PubChem.
# TGFb inhibitor: inhibitors of TGF-b signaling; HepG2 CAGA-GFP TGF-b/SMAD3 reporter, GFP fluorescence, 18 h; TGF-beta stimulated, 500 pg/mL final; Potency, µM (doses to about 46.1 µM), inactives show top-dose activity, negative = inhibition, hits mostly inhibitors; 1.2% of 410,000 active; further: on the % scale 0 is the no-effect control and ±100 the full control effect; nearly all actives have a fitted effect of over 65% in size
#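 Cell-based qHTS in HEPG2 carrying a CAGA-GFP Smad reporter; compounds added before 500 pg/mL final TGF-beta, 18 h incubation at 37 degrees C, GFP fluorescence quantified per cell by imaging cytometry.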
# A549 tox: A549 cytotoxicity, counter-screen for Nrf2 inhibitors. 0.16% of 390,000 active. AID 504648. A549 ARE-Fluc cells, CellTiter-Fluor viability, 18-24 h. Potency, µM (series often up to 46 µM), without a hit: at the top dose activity change, negative = cytotoxicity, hits mostly inhibitors; further: on the % scale 0 is the no-effect control and ±100 the full control effect
#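 A549 ARE_Fluc cells in 5% FBS OPTI-MEM were exposed to compounds in concentration-response for 18-24 h at 37 deg C. Viability was read by CellTiter-Fluor fluorescence (Ex 405/Em 525) after 30 min, before the luciferase read.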
# HepG2 tox: HepG2 cytotoxicity, counter-screen for TGF-b inhibitors; HepG2 CAGA-GFP viability, ATP luminescence, 18 h; Potency, µM (highest dose often 46.1 µM), without a hit: top-dose activity change, negative = cytotoxicity, hits mostly cytotoxic; 0.76% of 410,000 active
#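 CellTiter-Glo luminescence gave cytotoxicity after 18 hours at 37 degrees C. The cells were HepG2 CAGA-GFP in 1% FBS DMEM, stimulated with 500 pg/mL TGF-beta after compound addition. %Activity was normalised to no-cell wells (complete cell-killing) and DMSO (no toxicity), and curves were fitted and classified.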
# Nrf2 activator: Nrf2 pathway activation; AREc32 ARE-luciferase reporter (MCF7-derived line), luminescence, 24 h; 0.31% of 410,000 active; Potency, µM (top dose mostly 46.1 µM), inactives show top-dose activation, actives largely listed as activators; AID 624171; further: % of control where 0% means no effect; nearly all actives have a fitted effect of over 65% in size
#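 Cells of the AREc32 ARE-luciferase line are plated in OPTI-MEM containing 5% FBS and left overnight at 37 deg C. Compounds are pinned in, incubation continues 24 hr, and firefly luciferase signal is then measured.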
# Nrf2 block: blocks Nrf2 signaling; A549 ARE-Fluc reporter, luciferase luminescence, 18-24 h; Potency, µM (top dose mostly 46 µM), for inactives: at the highest dose activity change, negative = inhibition, usual class: inhibitors; 2.1% of 360,000 active; further: on the % scale 0 is the no-effect control and ±100 the full control effect; nearly all actives have a fitted effect of over 60% in size
#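 Reporter: ARE-Fluc in A549. Exposure: 18-24 h, 37 °C, 5% CO2, 5% FBS OPTI-MEM. Readouts: fluorescent cytotoxicity (CellTiter-Fluor), then luminescent Nrf2 signal after BugLite.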
# Numbers without * were called inactive; u = inconclusive; x = no result shown; ! = not confirmed by another sample. Rows were chosen to be rich in hits. Some 3.6% of all compounds tested hit in one or more screens of this group. The call rests on the fitted dose curve; in most records, active means well fitted curve in the direction sought with a large enough effect; inconclusive means small, poorly fitted or top-dose-only effect, or another doubt; inactive means no such curve, though single readings can be large; an effect the other way counts as inactive or inconclusive. Potency means the concentration at half of the fitted maximal effect.
SMILES,TGFb inhibitor,A549 tox,HepG2 tox,Nrf2 activator,Nrf2 block
CCCCCCn1c(C)nc2c(c1=O)c1nc3ccccc3nc1n2/N=C/c1ccco1,6%,u,2%,3%,23µM*
CC(=O)N(CCS(=O)(=O)c1ccc(Cl)cc1)Cc1cccs1,-18%,26%,-10%,0%,16%
COC(=O)c1ccc(C)c(NC(=O)CCNC(=O)c2ccc([N+](=O)[O-])cc2)c1,-4%,-11%,4.5µM*,-1%,-19%
Cc1ccc(S(=O)(=O)N(C)C)cc1NC(=O)C(C)N(C)Cc1sccc1C (stereo unspecified),u,-18%,-18%,0%,13µM*
O=c1[nH]nc(-c2ccc(NCCO)c([N+](=O)[O-])c2)c2ccccc12,10%,-13%,-3%,3%,u
c1ccc(C(c2ccccc2)N2CCN(c3nc4ccccc4n4cnnc34)CC2)cc1,u,-17%,3%,0%,18µM*
COc1cc(OC)c(NC(=O)c2c3c(nc4ccccc24)C(=O)N(C2CCCCC2)C3)cc1Cl,2%,-8%,-2%,-1%,13µM*
CCN(C(=O)CN1C(=O)S/C(=C\c2cccc(Cl)c2)C1=O)C1CCS(=O)(=O)C1 (stereo unspecified),5%,0%,-16%,11µM*,-16%
O=C(O)c1cc2ccccc2c(N=Nc2cccnc2)c1O,2%,u,17%,22%,18µM*
COc1ccc(/C=N\NC(=O)COc2ccc(C(C)(C)C)cc2)cc1Cn1nc(C)cc1C,5.6µM*,15µM*,-63%,14%,x
O=[N+]([O-])c1ccc(N=Nc2c(Cl)cc(O)cc2Cl)cc1,1.1µM*,-10%,3.2µM*,28%,-12%
CC(C)C[C@@H](CO)N(Cc1ccccc1)S(=O)(=O)N(Cc1ccccc1)[C@H](CO)CC(C)C,11µM*!,u,-115%,-2%,u
COc1ccc(Oc2ccc(/C=C/C(=O)c3ccc(O)cc3)cc2[N+](=O)[O-])cc1,16µM*,1%,-98%,u,0%
COc1ccc(SCC(=O)Nc2ccc(N3CCN(C)CC3)c(F)c2)cc1,-12%,-1%,-18%,-1%,5%
O=[N+]([O-])c1cc(/C=N/O)ccc1N1CCCC1,-13%,-1%,0%,3%,9%
COCCNC(=O)CSc1c2c(nc3cc(Cl)ccc13)CCCC2,u,-15%,-24%,12%,9%
Cc1c(C(C)C)c(=O)n(-c2ccc(S(=O)(=O)NC3CCCCC3)cc2)n1C,-25%,1%,-22%,3%,15µM*
CC1=Nc2cc(C(=O)N3CCCC3)ccc2Sc2c(C)ccc(C)c21,u,4%,-63%,3%,0%
C/C(N)=C(/C#N)C(=O)CSc1nn(-c2ccc(Cl)cc2)c(=S)s1,u,0%,-49%,7%,-54%
COc1ccccc1NS(=O)(=O)c1ccc(C(=O)N2CCCCCC2)cc1,12%,-10%,-11%,2%,10µM*
O=[N+]([O-])/C=C/c1cn(Cc2ccc(F)cc2)c2ccccc12,7.9µM*,u,-59%,-2%,-29%
CN(CC(O)COc1ccc(S(=O)(=O)N2CCOCC2)cc1)C1CCCCC1 (stereo unspecified),5%,8%,-20%,-1%,-7%
COc1ccc(C2=Nc3ccccc3OC2)cc1,u,-5%,-30%,11µM*,u
COCCCNC(=O)Cc1ccccc1OC,13%,-3%,1%,0%,-7%
O=C(N/N=C/c1ccc(O)cc1)c1[nH]c2ccc(Br)cc2c1-c1ccccc1,11µM*,u,-44%,0%,u
SMILES,TGFb inhibitor,A549 tox,HepG2 tox,Nrf2 activator,Nrf2 block
Cc1ccc(C(C(=O)Nc2ccc3c(c2)OCO3)N(C)C(=O)Cc2c[nH]c3ccccc23)cc1 (stereo unspecified),-28%,u,-3%,0%,23µM*
Cn1nc(CC(=O)Nc2ccc(N3CCN(C(=O)OC(C)(C)C)CC3)cc2)c2ccccc2c1=O,1%,-16%,3%,0%,10µM*
Cc1ccc(Sc2ccc([N+](=O)[O-])cc2[N+](=O)[O-])nc1,-4%,-12%,-4%,16µM*,2%
O=C(CSc1nnc(-c2c[nH]c3ccccc23)o1)N1CCCCC1,-2%,3%,-2%,8%,u
Cc1ccc(OCC(=O)c2cc(C)c(C)cc2C)c([N+](=O)[O-])n1,11µM*,-8%,-32%,u,11%
CCN1CCN(c2c(S(=O)(=O)c3ccc(OC)cc3)cnc3cc(OC)c(OC)cc23)CC1,-5%,-11%,-26%,0%,5%
O=C(Nc1cc(Cl)cc(Cl)c1)c1ccc(F)c(S(=O)(=O)NCc2ccccc2Cl)c1,u,-17%,-111%,-1%,x
O=C(Nc1cc(Cl)ccc1-n1cncn1)c1ccc([N+](=O)[O-])o1,0%,-5%,-21%,13µM*,10%
Nc1nnc(CCOc2ccc(Cl)cc2)s1,1%,-1%,-14%,0%,-26%
Cc1ccc(C(=O)Nc2ccc(S(=O)(=O)N3CCc4ccccc43)cc2)o1,u,-23%,-22%,1%,21µM*
COc1cc(C)ccc1OCCOCCN(C)Cc1ccccc1,0%,18%,20µM*,1%,1%
Cc1c(N=C2C=CC(=O)c3ccccc32)c(=O)n(-c2ccccc2)n1C,u,u,-100%,-1%,u
CCCC(c1nnnn1CC1CCCO1)N1CCN(c2cc(Cl)ccc2C)CC1 (stereo unspecified),2%,u,2%,3%,26µM*
O=C(COC(=O)CSc1ccccc1)NCCNC(=O)COC(=O)CSc1ccccc1,-17%,1%,0%,2%,7%
Cc1ccc(-c2csc3ncnc(NCCN4CCOCC4)c23)cc1,-19%,0%,-33%,0%,u
COc1ccc(C(=O)NNC(=O)CSc2nc3c(c(=O)n(C)c(=O)n3C)n2C)cc1,-2%,-4%,26%,0%,6%
O=C(C1=C[C@@H](c2csc3ccccc23)C[C@@H](OCc2ccc(CO)cc2)O1)N1CCN(Cc2ccc3c(c2)OCO3)CC1,u,-13%,-13%,8%,u
CN(C)CCCOC(=O)N1c2ccccc2C=Cc2ccccc21,0%,0%,-30%,0%,10%
Cc1ccc(C(=O)NCC(=O)OCC(=O)N(CC(C)C)c2c(N)n(Cc3ccccc3)c(=O)[nH]c2=O)cc1C,1%,0%,3%,0%,-2%
Cc1cc(SCC(=O)N2CCCC2)nc2ccccc12,3%,x,-3%,0%,-18%
